In PubChem BioAssay (Tox21):
Results filed as inconclusive are left out. Activity calls are given as the source filed them. Unless noted, calls come from the whole dose curve; as a rule, active = well fitted curve in the direction sought with a large enough effect in the repeat runs; inconclusive = weak or mixed curves; inactive = no such curve, though single readings can be large; an effect the other way counts as inactive or inconclusive.

Key:
[1] = target: Aryl hydrocarbon receptor (Homo sapiens) (UniProt P35869); assay: qHTS assay to identify small molecule that activate the aryl hydrocarbon receptor (AhR) signaling pathway (AID 743085);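 note: HG2L7.5c1 human HepG2 liver cells with stably integrated DRE-driven firefly reporter; series mostly up to about 70 µM; nearly all actives have a fitted effect of over 15% in size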
Chain of Aryl hydrocarbon receptor (Homo sapiens) (P35869 whole entry, looked up): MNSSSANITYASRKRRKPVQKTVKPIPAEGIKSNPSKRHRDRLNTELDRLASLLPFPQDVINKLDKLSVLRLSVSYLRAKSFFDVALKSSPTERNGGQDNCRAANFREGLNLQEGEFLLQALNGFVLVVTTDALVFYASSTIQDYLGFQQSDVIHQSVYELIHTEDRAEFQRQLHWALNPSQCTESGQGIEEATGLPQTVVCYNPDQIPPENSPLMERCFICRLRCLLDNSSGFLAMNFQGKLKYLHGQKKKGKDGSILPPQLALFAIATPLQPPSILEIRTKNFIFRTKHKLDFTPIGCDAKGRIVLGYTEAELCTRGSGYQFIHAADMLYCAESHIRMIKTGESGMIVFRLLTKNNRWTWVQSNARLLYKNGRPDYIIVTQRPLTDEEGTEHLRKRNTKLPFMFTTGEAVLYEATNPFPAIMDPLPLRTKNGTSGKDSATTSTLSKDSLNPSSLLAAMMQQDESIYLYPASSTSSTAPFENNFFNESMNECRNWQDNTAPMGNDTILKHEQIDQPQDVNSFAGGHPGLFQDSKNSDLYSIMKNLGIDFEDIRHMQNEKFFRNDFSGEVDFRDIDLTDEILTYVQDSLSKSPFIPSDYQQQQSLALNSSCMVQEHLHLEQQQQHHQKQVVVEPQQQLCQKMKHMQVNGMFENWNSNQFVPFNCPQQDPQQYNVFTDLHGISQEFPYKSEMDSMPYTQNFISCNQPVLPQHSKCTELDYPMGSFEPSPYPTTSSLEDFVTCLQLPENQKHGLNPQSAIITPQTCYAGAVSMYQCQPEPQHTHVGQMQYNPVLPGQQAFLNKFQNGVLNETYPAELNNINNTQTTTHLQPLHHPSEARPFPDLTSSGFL
Procedure, shortened: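 Compounds were tested in HepG2 hepatocellular carcinoma cells harbouring a stably integrated luciferase gene under control of 20 DREs. Increased reporter signal after 24 h treatment at 37C was taken as AhR activation.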

[2] = qHTS assay to identify small molecule that activate the aryl hydrocarbon receptor (AhR) signaling pathway - cell viability counter screen (AID 743086);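 note: HepG2 liver cells carrying the AhR DRE luciferase reporter; series mostly up to about 70 µM; nearly all actives have a fitted effect of over 45% in size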
Procedure, shortened: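 HepG2-AhR-luc (HG2L7.5c1) cells, 4000/well, were preincubated 5 h at 37C, exposed to compound in qHTS format for 24 hr at 37C, then given CellTiter-Fluor for 30 min; viability was read as fluorescence in the reporter wells.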

[3] = target: Peroxisome proliferator-activated receptor gamma (Homo sapiens) (UniProt P37231); assay: qHTS assay to identify small molecule agonists of the peroxisome proliferator-activated receptor gamma (PPARg) signaling pathway (AID 743094; active = well fitted activation curve with a large enough effect in the signal ratio in the repeat runs, not every such curve was filed as active; the % refers to the signal ratio)
Chain of Peroxisome proliferator-activated receptor gamma (Homo sapiens) (P37231 whole entry, looked up): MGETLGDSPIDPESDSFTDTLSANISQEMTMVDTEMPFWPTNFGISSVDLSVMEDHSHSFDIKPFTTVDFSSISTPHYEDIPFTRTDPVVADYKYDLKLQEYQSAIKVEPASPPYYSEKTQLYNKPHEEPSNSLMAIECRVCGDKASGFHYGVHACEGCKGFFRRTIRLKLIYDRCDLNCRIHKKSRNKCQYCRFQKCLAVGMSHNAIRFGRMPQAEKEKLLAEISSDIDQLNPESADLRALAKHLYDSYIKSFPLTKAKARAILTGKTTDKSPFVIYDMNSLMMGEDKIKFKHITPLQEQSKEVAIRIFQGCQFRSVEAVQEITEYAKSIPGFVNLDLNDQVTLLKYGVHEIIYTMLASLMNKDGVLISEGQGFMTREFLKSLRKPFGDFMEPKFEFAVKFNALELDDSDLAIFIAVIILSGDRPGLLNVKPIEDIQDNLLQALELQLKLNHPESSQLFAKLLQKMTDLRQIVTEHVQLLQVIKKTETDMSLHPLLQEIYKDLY
Procedure, shortened: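 Cell-based bla reporter, HEK293H background, PPARg-driven UAS. Pre-incubation 5 h, 37C, 5% CO2. Compound 17 h, 37C. Substrate 1 h RT; fluorescence.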

[4] = qHTS assay to identify small molecule antagonists of the peroxisome proliferator-activated receptor gamma (PPARg) signaling pathway - cell viability counter screen (AID 743194); note: nearly all actives have a fitted effect of over 55% in size
Procedure, shortened: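 PPARg-UAS-bla HEK293H cells were plated, rested 5 h at 37 C, then treated with compounds plus rosiglitazone (50 nM final) for 17 h at 37 C; viability was then read by CellTiter-Glo luminescence after 30 min at room temperature.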

[5] = qHTS assay for small molecule agonists of the antioxidant response element (ARE) signaling pathway - cell viability counter screen (AID 743203; calls by dose curve; note: nearly all actives have a fitted effect of over 55% in size)
Procedure, shortened: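 Measured in the same wells as the beta-lactamase ARE reporter, this read-out is CellTiter-Glo luminescence from HepG2 ARE-bla cells given compounds for 16 hrs.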

[6] = qHTS assay for small molecule activators of the heat shock response signaling pathway - cell viability counter screen (AID 743209); note: nearly all actives have a fitted effect of over 50% in size; note: potency is the fitted concentration of half-maximal effect
Procedure, shortened: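 Same-well multiplex: after 2.5 h room-temperature incubation with LiveBLAzer B/G substrate and fluorescence reading, CellTiter-Glo reagent was added to HSE-bla HeLa cells that had received compound for 5 h at 37 C; luminescence read after 30 min.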

[7] = qHTS assay for small molecule activators of the heat shock response signaling pathway (AID 743210; active = well fitted activation curve with a large enough effect in the signal ratio in the repeat runs, with a control signal flat, not every such curve was filed as active; the % refers to the signal ratio; note: series mostly up to about 63 µM)
Procedure, shortened: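 Heat shock element–beta-lactamase HeLa reporter cells; qHTS with compounds for 5 h at 37 C; detection by FRET substrate fluorescence after 2.5 h at RT.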

[8] = qHTS assay to identify small molecule agonists of the peroxisome proliferator-activated receptor delta (PPARd) signaling pathway - cell viability counter screen (AID 743211); note: nearly all actives have a fitted effect of over 55% in size
Procedure, shortened: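 Counter screen for cytotoxicity run in parallel with the PPARd reporter screen. Beta-lactamase reporter HEK293H cells exposed to compounds 17 h; ATP-based CellTiter-Glo luminescence quantified viability.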

[9] = target: Peroxisome proliferator-activated receptor delta (Homo sapiens) (UniProt Q03181); assay: qHTS assay to identify small molecule agonists of the peroxisome proliferator-activated receptor delta (PPARd) signaling pathway (AID 743212; calls by dose curve;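 note: HEK293H cells with PPARd UAS beta-lactamase reporter GeneBLAzer system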)
Chain of Peroxisome proliferator-activated receptor delta (Homo sapiens) (Q03181 whole entry, looked up): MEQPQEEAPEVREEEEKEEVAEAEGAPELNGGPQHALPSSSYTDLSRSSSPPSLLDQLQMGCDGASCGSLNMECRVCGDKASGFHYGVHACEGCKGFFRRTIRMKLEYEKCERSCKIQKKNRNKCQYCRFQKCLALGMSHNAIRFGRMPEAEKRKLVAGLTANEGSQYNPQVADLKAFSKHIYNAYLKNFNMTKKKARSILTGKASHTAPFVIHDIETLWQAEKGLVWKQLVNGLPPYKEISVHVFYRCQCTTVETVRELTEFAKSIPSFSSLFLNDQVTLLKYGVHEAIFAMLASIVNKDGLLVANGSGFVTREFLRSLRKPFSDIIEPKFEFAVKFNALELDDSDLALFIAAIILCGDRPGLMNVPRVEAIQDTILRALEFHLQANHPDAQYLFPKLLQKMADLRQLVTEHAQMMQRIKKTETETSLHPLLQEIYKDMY
Procedure, shortened: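 Beta-lactamase reporter read by fluorescence (LiveBLAzer B/G FRET, 2 h, room temperature). Test agents, in DMSO, incubated at 37 C with PPARd-bla HEK293H cells.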

[10] = qHTS assay to identify small molecule antagonists of the peroxisome proliferator-activated receptor delta (PPARd) signaling pathway - cell viability counter screen (AID 743213); note: nearly all actives have a fitted effect of over 50% in size
Procedure, shortened: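 Same-well viability: cells pre-incubated 5 h, dosed with compound plus 300 nM L165041, kept 17 h at 37 C, FRET substrate 2 h RT, then CellTiter-Glo 30 min RT and luminescence.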

[11] = target: Peroxisome proliferator-activated receptor delta (Homo sapiens) (UniProt Q03181); assay: qHTS assay to identify small molecule antagonists of the peroxisome proliferator-activated receptor delta (PPARd) signaling pathway (AID 743215; active = well fitted inhibition curve with a large enough effect in the signal ratio in the repeat runs, not every such curve was filed as active; the % refers to the signal ratio;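 note: cells stimulated with agonist L165041 at 300 nM final during compound exposure; series mostly up to about 62 µM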)
Procedure, shortened: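 Fluorescence from cleaved LiveBLAzer B/G FRET substrate (2 h, room temperature) reports PPARd-driven beta-lactamase in HEK293H UAS-bla cells. Cells had been treated 17 h at 37 C with compound plus 300 nM final L165041.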

[12] = target: Bile acid receptor (Homo sapiens) (UniProt Q96RI1); assay: qHTS assay to identify small molecule antagonists of the farnesoid-X-receptor (FXR) signaling pathway (AID 743217; active = well fitted inhibition curve with a large enough effect in the signal ratio in the repeat runs, not every such curve was filed as active; the % refers to the signal ratio)
Chain of Bile acid receptor (Homo sapiens) (Q96RI1 whole entry, looked up): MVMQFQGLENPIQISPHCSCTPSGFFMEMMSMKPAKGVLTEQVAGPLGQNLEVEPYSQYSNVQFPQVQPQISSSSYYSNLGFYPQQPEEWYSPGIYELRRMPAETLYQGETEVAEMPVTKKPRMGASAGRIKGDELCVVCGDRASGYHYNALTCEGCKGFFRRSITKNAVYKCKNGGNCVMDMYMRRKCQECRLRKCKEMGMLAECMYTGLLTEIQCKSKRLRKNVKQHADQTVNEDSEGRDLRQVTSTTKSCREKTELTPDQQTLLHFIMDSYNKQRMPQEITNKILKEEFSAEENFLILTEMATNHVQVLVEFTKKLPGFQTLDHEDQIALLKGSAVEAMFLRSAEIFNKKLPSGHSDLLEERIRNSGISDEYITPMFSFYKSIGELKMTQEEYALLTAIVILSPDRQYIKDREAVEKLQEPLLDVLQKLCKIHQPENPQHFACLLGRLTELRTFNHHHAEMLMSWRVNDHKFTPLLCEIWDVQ
Procedure, shortened: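 FRET fluorescence after 2 h room-temperature LiveBLAzer loading gives the readout. Prior step: FXR-bla HEK 293T cells, seeded and incubated 5 h, received test compounds plus 50 uM final CDCA for 16 h at 37 °C.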

[13] = qHTS assay to identify small molecule agonists of the farnesoid-X-receptor (FXR) signaling pathway - cell viability counter screen (AID 743218); note: nearly all actives have a fitted effect of over 45% in size
Procedure, shortened: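 Readout: CellTiter-Glo luminescence, 30 min RT, multiplexed after the FXR-bla FRET reading. HEK 293T FXR-UAS-bla cells received compound 5 h post-plating and were incubated 16 h at 37 C.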

[14] = target: Bile acid receptor (Homo sapiens) (UniProt Q96RI1); assay: qHTS assay to identify small molecule agonists of the farnesoid-X-receptor (FXR) signaling pathway (AID 743220; active = well fitted activation curve with a large enough effect in the signal ratio in the repeat runs, not every such curve was filed as active; the % refers to the signal ratio)
Procedure, shortened: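 FXR-UAS-bla HEK 293T cells carrying a UAS-driven beta-lactamase reporter were plated for 5 h at 37C/5% CO2, then exposed to DMSO-dissolved Tox21 10K compounds for 16 h at 37C. A LiveBLAzer B/G FRET substrate was loaded for 2 h at room temperature before fluorescence reading.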

[15] = qHTS assay to identify small molecule antagonists of the farnesoid-X-receptor (FXR) signaling pathway - cell viability counter screen (AID 743221; active = well fitted cell-killing curve with a large enough effect in the repeat runs, not every such curve was filed as active; note: nearly all actives have a fitted effect of over 50% in size)
Procedure, shortened: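 Multiplexed counter screen: viability of FXR-bla HEK 293T cells under agonist stimulation by chenodeoxycholic acid (50 uM, final) and test compound for 16 h at 37 C, measured by CellTiter-Glo luminescence in the reporter wells.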

[16] = qHTS assay to identify small molecule agonists of the vitamin D receptor (VDR) signaling pathway - cell viability counter screen (AID 743224); note: series mostly up to about 63 µM; nearly all actives have a fitted effect of over 50% in size
Procedure, shortened: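 In parallel with the bla FRET readout, cytotoxicity toward VDR-bla cells after 16 h compound exposure was assessed by CellTiter-Glo, with luminescence recorded after a 30 min room-temperature incubation.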

[17] = qHTS assay for small molecule agonists of the antioxidant response element (ARE) signaling pathway (AID 743202; active = well fitted activation curve with a large enough effect in the signal ratio in the repeat runs, not every such curve was filed as active; the % refers to the signal ratio; note: potency is the fitted concentration of half-maximal effect)
Procedure, shortened: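 Following a 16 h, 37 C exposure of reporter HepG2 cells (ARE-driven beta-lactamase, 2,000 cells/well) to compounds, FRET substrate was applied for 2 h at room temperature and fluorescence intensity recorded.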

[18] = target: Vitamin D3 receptor (Homo sapiens) (UniProt P11473); assay: qHTS assay to identify small molecule agonists of the vitamin D receptor (VDR) signaling pathway (AID 743222; calls by dose curve)
Chain of Vitamin D3 receptor (Homo sapiens) (P11473 whole entry, looked up): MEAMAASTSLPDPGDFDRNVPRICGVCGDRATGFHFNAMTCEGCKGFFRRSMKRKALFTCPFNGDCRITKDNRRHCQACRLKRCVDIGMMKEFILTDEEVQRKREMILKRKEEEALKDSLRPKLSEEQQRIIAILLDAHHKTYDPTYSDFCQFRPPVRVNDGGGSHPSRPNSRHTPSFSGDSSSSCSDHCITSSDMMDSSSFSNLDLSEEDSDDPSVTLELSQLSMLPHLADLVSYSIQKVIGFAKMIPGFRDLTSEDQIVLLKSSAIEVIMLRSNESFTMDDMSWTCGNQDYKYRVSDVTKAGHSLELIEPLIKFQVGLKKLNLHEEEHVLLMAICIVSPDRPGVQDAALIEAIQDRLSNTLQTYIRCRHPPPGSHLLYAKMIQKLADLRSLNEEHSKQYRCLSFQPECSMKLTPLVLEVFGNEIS
Procedure, shortened: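 Following 4 h attachment at 37C, VDR-bla cells (2,000 per well) received DMSO-dissolved compounds or controls. After 16 h incubation, LiveBLAzer B/G FRET substrate was added and fluorescence read 2 h later at room temperature.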

[19] = target: Vitamin D3 receptor (Homo sapiens) (UniProt P11473); assay: qHTS assay to identify small molecule antagonists of the vitamin D receptor (VDR) signaling pathway (AID 743223; active = well fitted inhibition curve with a large enough effect in the signal ratio in the repeat runs, not every such curve was filed as active; the % refers to the signal ratio)
Procedure, shortened: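 Cells carrying a VDR-driven beta-lactamase reporter (VDR-bla) were co-treated with compound and 3 nM final 1alpha,25-dihydroxyvitamin D3 for 16 h at 37C; reporter activity was measured as FRET substrate fluorescence after 2 h at room temperature.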
% is set by controls: 0 for no effect and ±100 for the full control effect.

S=c1nccc[nH]1
inactive: Potency [1] | Potency [2] | Potency [3] | Potency [4] | Potency [5] | Potency [6] | Potency [7] | Potency [8] | Potency [9] | Potency [10] | Potency [11] | Potency [12] | Potency [13] | Potency [14] | Potency [15] | Potency [16]

CCCCC(CC)COC(=O)CCCCC(=O)OCc1ccccc1 (configuration not stated)
inactive: Potency [1] | Potency [2] | Potency [3] | Potency [4] | Potency [17] | Potency [5] | Potency [6] | Potency [8] | Potency [9] | Potency [12] | Potency [13] | Potency [14] | Potency [15] | Potency [18] | Potency [19] | Potency [16]

Cc1cccc2cccnc12
inactive: Potency [1] | Potency [2] | Potency [3] | Potency [4] | Potency [17] | Potency [5] | Potency [7] | Potency [8] | Potency [9] | Potency [10] | Potency [11] | Potency [13] | Potency [15] | Potency [18] | Potency [19] | Potency [16]

CC(C)(C)CC(C)(C)c1ccc(Nc2ccc(C(C)(C)CC(C)(C)C)cc2)cc1
inactive: activation [1] -2.79% [at 8.47 µM] | viability change, negative = cytotoxic [2] -11.3% [at 8.47 µM] | activation [3] 0.247% [at 7.08 µM] | activity change, negative = cytotoxicity [4] -4.03% [at 5.95 µM] | activation [17] -4.99% [at 8.36 µM] | activity change, negative = cytotoxicity [6] 7.93% [at 5.95 µM] | activation [7] 0.375% [at 5.95 µM] | activity change, negative = cytotoxicity [8] -7.52% [at 5.95 µM] | activation [9] 5.67% [at 5.95 µM] | viability change, negative = cytotoxic [10] 2.44% [at 6.26 µM] | viability change, negative = cytotoxic [13] -9.89% [at 5.95 µM] | activity change, negative = cytotoxicity [15] 1.78% [at 5.95 µM]

CCCCC/C=C\C/C=C\CCCCCCCC(=O)O
inactive: Potency [1] | Potency [2] | Potency [3] | Potency [4] | Potency [5] | Potency [8] | Potency [9] | Potency [10] | Potency [11] | Potency [12] | Potency [14] | Potency [15] | Potency [18] | Potency [16]
active: Potency [17] 61.1 µM | Potency [6] 42.9 µM

O=[N+]([O-])c1cccc(C(F)(F)F)c1
inactive: Potency [1] | Potency [2] | Potency [3] | Potency [4] | Potency [17] | Potency [5] | Potency [6] | Potency [8] | Potency [9] | Potency [10] | Potency [13] | Potency [15] | Potency [18] | Potency [19]

O=C(O)c1cc(=O)c2ccccc2o1
inactive: Potency [1] | Potency [2] | Potency [3] | Potency [4] | Potency [17] | Potency [5] | Potency [6] | Potency [8] | Potency [9] | Potency [10] | Potency [11] | Potency [13] | Potency [15] | Potency [18] | Potency [19] | Potency [16]

CC1(C)CCC[C@]2(C)[C@H]3CCO[C@]3(C)CC[C@@H]12
inactive: Potency [1] | Potency [2] | Potency [3] | Potency [4] | Potency [17] | Potency [5] | Potency [6] | Potency [7] | Potency [8] | Potency [9] | Potency [10] | Potency [11] | Potency [13] | Potency [15] | Potency [19] | Potency [16]
